The text below walks through data of ChEMBL document CHEMBL1961873, “Compounds: GSK PKIS; Assays: Nanosyn kinase panel” (2012).

Assay [1] concerns the target T1, Aurora kinase A (Homo sapiens) (UniProt O14965).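 Note: values are mean percent inhibition.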
T1 sequence (whole entry): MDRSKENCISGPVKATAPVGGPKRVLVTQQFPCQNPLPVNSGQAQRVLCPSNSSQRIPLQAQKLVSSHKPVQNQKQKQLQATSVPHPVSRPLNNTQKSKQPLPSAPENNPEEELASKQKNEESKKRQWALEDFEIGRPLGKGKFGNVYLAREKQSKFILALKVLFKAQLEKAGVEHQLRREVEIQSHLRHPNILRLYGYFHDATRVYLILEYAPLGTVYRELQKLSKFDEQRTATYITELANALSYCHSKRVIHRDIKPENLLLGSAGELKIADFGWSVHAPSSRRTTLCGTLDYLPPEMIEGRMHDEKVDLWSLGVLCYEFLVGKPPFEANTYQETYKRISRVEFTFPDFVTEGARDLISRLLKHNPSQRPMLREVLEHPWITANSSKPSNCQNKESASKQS
To be noted: at 1 µM.

Assay [2] deals with Aurora kinase B (Homo sapiens) (UniProt Q96GD4). To be noted: at 0.1 µM.
For assay [3] the target is unchanged. To be noted: at 1 µM.
Assay [4] deals with T2, Aurora kinase C (Homo sapiens) (UniProt Q9UQB9).
T2 sequence (whole entry): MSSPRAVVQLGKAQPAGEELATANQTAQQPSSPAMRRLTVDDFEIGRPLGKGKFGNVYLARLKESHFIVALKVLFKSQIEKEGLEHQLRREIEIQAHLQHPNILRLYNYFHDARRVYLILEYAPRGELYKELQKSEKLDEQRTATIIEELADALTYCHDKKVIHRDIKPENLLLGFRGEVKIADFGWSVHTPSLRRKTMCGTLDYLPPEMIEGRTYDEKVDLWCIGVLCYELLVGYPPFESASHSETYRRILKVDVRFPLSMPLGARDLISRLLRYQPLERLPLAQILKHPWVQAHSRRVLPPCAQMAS
As to conditions: at 0.1 µM.

Assay [5] has as its target T2, Aurora kinase C (Homo sapiens). To be noted: at 1 µM.
Assay [6] deals with Serine/threonine-protein kinase 10 (Homo sapiens) (UniProt O94804). To be noted: at 0.1 µM.
The target is the same in assay [7]. As to conditions: at 1 µM.
Assay [8] concerns the target T3, Mitogen-activated protein kinase kinase kinase kinase 2 (Homo sapiens) (UniProt Q12851).
T3 sequence (whole entry): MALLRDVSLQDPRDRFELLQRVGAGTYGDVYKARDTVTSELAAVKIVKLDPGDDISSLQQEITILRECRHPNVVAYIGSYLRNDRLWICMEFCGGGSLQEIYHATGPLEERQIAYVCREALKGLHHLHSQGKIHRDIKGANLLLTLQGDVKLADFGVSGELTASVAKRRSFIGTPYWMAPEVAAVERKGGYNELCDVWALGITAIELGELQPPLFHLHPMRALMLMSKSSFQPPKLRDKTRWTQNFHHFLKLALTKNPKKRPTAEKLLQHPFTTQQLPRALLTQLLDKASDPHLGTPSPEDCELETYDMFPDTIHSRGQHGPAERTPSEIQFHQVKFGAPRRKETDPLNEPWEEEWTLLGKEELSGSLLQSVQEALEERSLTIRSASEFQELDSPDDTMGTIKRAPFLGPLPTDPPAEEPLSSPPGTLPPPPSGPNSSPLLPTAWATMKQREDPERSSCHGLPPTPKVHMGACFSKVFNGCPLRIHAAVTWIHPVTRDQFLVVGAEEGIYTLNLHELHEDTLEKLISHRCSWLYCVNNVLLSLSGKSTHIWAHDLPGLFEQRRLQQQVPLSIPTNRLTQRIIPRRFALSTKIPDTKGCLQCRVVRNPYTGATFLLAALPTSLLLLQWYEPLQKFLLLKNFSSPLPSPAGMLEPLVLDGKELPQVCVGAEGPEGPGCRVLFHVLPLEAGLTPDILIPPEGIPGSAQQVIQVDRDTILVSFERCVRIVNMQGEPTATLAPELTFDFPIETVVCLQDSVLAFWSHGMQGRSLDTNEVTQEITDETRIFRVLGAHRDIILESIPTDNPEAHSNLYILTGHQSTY
As to conditions: at 0.1 µM.

In assay [9] the target is T3, Mitogen-activated protein kinase kinase kinase kinase 2 (Homo sapiens). To be noted: at 1 µM.
Assay [10] concerns the target Mitogen-activated protein kinase kinase kinase kinase 4 (Homo sapiens) (UniProt O95819). To be noted: at 0.1 µM.
For assay [11] the target is unchanged. To be noted: at 1 µM.
Assay [12] addresses Dual specificity mitogen-activated protein kinase kinase 1 (Homo sapiens) (UniProt Q02750). To be noted: at 0.1 µM.
For assay [13] the target is unchanged. As to conditions: at 1 µM.
Assay [14] concerns the target Misshapen-like kinase 1 (Homo sapiens) (UniProt Q8N4C8). To be noted: at 0.1 µM.
For assay [15] the target is unchanged. To be noted: at 1 µM.
Assay [16] deals with T4, Serine/threonine-protein kinase 4 (Homo sapiens) (UniProt Q13043).
T4 sequence (whole entry): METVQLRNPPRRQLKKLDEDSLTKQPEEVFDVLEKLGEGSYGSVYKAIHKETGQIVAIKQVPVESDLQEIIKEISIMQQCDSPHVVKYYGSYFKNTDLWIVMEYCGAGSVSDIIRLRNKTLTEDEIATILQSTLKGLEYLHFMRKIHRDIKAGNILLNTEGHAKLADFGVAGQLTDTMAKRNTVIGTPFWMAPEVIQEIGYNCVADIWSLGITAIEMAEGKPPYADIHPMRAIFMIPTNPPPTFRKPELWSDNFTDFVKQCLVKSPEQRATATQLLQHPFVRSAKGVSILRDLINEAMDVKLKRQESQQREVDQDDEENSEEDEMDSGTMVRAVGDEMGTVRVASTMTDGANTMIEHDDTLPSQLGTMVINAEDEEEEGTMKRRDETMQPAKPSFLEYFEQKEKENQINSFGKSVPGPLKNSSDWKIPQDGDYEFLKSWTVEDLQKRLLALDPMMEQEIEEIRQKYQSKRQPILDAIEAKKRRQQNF
As to conditions: at 0.1 µM.

The target in assay [17] is T4, Serine/threonine-protein kinase 4 (Homo sapiens). To be noted: at 1 µM.
In assay [18] the target is T5, Serine/threonine-protein kinase 3 (Homo sapiens) (UniProt Q13188).
T5 sequence (whole entry): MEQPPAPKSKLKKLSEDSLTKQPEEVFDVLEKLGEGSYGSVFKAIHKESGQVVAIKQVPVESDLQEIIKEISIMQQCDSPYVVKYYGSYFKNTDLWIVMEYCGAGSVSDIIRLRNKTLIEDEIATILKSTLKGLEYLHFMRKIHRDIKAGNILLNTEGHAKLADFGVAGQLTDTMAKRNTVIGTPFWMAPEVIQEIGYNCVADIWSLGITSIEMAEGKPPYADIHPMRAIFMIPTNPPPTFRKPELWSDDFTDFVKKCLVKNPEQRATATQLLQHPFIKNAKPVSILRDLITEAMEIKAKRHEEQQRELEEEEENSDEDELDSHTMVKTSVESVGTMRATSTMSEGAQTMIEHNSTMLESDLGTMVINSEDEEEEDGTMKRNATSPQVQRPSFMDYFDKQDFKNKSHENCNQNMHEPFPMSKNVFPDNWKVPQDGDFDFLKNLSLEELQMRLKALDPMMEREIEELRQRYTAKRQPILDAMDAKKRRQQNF
To be noted: at 0.1 µM.

For assay [19], the target named is T5, Serine/threonine-protein kinase 3 (Homo sapiens). To be noted: at 1 µM.
Assay [20] addresses Serine/threonine-protein kinase 26 (Homo sapiens) (UniProt Q9P289). To be noted: at 0.1 µM.

Aurora kinase B (Homo sapiens), sequence (Q96GD4 whole entry): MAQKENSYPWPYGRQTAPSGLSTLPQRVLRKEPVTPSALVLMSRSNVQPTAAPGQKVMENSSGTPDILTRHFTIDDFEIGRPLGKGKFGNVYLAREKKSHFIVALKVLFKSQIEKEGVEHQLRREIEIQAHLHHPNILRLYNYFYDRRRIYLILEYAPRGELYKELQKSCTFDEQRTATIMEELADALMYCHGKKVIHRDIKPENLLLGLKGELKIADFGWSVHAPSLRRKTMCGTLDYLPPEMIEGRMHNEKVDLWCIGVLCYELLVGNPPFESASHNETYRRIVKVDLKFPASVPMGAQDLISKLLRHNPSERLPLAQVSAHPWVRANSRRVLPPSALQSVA
Serine/threonine-protein kinase 26 (Homo sapiens), sequence (Q9P289 2-416 limits assumed): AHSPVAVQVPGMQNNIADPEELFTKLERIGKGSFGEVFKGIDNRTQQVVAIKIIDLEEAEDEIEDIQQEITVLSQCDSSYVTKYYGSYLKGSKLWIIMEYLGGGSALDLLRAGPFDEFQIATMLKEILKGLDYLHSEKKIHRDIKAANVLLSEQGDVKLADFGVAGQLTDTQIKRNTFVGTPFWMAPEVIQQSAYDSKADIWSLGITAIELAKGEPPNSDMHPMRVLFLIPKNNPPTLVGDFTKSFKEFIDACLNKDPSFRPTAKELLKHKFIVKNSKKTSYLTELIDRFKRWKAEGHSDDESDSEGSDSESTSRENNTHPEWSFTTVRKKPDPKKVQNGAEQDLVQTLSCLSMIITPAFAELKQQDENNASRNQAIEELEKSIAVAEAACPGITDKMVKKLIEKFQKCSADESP
Serine/threonine-protein kinase 10 (Homo sapiens), sequence (O94804 whole entry, looked up): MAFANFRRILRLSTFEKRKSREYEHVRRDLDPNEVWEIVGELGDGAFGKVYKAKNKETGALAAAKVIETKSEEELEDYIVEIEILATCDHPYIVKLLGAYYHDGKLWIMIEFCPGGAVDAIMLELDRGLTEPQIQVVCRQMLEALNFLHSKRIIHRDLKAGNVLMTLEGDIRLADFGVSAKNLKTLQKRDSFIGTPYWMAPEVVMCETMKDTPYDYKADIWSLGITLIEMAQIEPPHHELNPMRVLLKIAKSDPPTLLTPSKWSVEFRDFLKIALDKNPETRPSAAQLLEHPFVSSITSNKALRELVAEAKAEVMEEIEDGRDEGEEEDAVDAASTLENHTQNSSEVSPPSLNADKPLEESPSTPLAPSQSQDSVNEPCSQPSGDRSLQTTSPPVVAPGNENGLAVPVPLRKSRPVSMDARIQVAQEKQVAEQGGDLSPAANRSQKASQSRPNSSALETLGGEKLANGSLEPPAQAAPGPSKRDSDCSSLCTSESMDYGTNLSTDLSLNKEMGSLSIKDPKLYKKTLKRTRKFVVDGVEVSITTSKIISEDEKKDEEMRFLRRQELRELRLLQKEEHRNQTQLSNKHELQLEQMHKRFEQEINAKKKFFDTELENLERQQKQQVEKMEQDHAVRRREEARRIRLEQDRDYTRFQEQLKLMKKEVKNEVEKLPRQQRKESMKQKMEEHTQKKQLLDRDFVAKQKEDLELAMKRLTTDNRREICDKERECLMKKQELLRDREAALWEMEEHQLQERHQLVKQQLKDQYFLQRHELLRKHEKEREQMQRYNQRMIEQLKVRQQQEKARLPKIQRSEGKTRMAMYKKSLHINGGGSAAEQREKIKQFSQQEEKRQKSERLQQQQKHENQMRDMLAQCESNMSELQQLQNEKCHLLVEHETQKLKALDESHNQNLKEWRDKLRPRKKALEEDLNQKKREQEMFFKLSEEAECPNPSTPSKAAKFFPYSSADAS
Dual specificity mitogen-activated protein kinase kinase 1 (Homo sapiens), sequence (Q02750 whole entry): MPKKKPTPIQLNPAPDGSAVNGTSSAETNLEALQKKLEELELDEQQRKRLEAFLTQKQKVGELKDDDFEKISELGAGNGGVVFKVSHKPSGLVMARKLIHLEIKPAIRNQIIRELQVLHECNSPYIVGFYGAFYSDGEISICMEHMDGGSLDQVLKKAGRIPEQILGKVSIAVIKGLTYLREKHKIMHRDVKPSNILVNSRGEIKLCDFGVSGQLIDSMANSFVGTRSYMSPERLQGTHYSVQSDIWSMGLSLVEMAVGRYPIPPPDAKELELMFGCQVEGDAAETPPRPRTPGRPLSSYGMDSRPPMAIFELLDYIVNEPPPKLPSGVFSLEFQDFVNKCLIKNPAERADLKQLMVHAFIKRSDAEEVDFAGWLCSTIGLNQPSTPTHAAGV
Mitogen-activated protein kinase kinase kinase kinase 4 (Homo sapiens), sequence (O95819 2-1239 limits assumed): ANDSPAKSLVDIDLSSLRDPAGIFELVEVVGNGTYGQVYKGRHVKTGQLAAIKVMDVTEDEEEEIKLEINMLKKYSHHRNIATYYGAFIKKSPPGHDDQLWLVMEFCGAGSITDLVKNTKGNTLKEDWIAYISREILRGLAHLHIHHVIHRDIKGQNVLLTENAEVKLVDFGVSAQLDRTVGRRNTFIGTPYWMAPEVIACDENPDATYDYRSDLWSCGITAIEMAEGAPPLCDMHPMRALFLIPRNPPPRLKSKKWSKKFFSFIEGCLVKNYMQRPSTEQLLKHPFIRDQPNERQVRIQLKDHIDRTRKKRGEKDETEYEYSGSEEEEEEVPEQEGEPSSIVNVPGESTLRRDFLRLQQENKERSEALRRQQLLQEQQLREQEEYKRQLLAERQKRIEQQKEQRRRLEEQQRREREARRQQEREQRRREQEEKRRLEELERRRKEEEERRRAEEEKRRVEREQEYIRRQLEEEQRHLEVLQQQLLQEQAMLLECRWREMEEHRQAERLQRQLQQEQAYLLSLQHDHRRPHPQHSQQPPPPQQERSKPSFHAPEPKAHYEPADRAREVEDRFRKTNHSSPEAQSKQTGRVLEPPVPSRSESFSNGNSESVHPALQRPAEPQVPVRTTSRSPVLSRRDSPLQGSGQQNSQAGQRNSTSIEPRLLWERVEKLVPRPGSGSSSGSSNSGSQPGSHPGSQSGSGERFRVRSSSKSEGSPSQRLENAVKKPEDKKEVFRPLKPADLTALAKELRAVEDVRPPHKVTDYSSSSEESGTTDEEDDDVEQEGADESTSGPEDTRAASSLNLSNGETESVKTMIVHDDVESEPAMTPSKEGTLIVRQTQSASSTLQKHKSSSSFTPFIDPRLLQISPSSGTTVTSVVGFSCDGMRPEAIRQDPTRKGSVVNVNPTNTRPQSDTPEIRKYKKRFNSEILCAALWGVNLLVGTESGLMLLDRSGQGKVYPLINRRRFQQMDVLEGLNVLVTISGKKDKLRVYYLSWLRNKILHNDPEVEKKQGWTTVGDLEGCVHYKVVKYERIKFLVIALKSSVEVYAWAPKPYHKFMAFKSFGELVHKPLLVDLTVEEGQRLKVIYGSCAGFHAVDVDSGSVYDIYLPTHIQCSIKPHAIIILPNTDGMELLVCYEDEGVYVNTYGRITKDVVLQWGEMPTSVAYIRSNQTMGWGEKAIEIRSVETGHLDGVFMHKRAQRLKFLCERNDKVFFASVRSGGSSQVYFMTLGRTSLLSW
Misshapen-like kinase 1 (Homo sapiens), sequence (Q8N4C8 whole entry, looked up): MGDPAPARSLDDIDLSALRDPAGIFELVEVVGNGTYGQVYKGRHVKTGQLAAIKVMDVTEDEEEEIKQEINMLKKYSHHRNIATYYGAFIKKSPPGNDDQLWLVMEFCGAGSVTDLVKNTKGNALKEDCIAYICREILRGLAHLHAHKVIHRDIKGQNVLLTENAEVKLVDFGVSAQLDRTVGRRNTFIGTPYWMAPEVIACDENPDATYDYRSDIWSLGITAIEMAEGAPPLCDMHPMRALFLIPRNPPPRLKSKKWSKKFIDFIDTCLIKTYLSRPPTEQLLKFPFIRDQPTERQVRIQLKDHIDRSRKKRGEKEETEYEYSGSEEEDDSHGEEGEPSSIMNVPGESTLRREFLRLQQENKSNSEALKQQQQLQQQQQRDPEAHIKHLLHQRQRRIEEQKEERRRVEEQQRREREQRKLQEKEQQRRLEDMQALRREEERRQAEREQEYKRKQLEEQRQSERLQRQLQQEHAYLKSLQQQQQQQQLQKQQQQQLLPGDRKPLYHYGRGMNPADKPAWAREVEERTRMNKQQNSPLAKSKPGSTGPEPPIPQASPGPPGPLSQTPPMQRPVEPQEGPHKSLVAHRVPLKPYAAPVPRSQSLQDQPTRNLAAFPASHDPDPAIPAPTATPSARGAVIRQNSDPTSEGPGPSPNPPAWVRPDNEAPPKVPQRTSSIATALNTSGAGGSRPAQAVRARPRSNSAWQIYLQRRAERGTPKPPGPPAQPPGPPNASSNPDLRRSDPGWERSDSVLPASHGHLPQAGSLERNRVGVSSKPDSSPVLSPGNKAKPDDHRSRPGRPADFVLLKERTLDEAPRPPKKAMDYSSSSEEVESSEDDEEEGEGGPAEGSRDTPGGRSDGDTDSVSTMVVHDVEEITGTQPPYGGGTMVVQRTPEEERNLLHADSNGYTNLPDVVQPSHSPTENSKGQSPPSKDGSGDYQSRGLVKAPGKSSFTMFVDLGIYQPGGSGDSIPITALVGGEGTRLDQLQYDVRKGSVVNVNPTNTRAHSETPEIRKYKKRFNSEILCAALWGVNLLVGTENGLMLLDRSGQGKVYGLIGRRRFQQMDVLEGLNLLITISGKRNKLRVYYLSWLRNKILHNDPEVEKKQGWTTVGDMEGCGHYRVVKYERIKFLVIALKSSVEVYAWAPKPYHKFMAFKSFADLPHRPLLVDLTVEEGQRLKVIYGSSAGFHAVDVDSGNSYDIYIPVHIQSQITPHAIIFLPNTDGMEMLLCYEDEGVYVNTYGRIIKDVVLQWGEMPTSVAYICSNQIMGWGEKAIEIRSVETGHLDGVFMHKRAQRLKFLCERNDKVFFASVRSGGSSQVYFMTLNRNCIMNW

As for `NS(=O)(=O)c1ccc(N/C=C2\C(=O)Nc3ccc4ncsc4c32)cc1`, the inhibition worked out at 80.2% in assay [1]; 19.6% in assay [2]; 55.2% in [3]; 22.5% in assay [4]; 79.2% in assay [5]; 5.85% in [6]. The inhibition in assay [7] came out at 16.2%; in assay [8], 12.8%; in assay [9] it was 52.1%; in [10] it was 55.1%; in assay [11], 76.9%; in [12], 8.75%. In addition, the inhibition in assay [13] was 42.9%; in [14] it was 45.2%; in assay [15], 76.9%; in assay [16], 70.2%; in assay [17], 75.2%; in assay [18], 65.1%. The inhibition turned out to be 73.7% in [19] and 42.6% in assay [20].
In the case of `CCn1c(-c2nonc2N)nc2c(C#CC(C)(C)O)nc(O[C@@H](CN)c3ccccc3)cc21`, the inhibition in assay [1] is 5.65%; in assay [2] it was 0.38%; in assay [3], 6.56%; in assay [4] it was -0.63%; in [5], 1.38%; in assay [6] it was 1.16%. For the same molecule, the inhibition was 19.8% in [7]; 4.66% in assay [8]; 24.8% in assay [9]; 2.87% in [10]; 20.4% in [11]; -0.01% in assay [12]. Further, the inhibition in assay [13] was 6.28%; in assay [14], 2.21%; in [15] it was 11%; in [16], 3.02%; in assay [17], 15.9%; in [18], 1.12%. For the same molecule, the inhibition in assay [20] stood at 1.22%.
For `Fc1ccc(-c2ncn(C3CCNCC3)c2-c2ccnc(Oc3ccccc3)n2)cc1`, the inhibition in assay [1] was -2.89%; in assay [2] it was -0.82%; in assay [3], 1.75%; in assay [4] it was -4.42%; in assay [5], -1.24%; in assay [6] it was 6.38%. Besides, the inhibition amounted to 8.33% in assay [7]; 1.61% in assay [8]; 4.65% in assay [9]; 1.76% in [10]; 6.15% in [11]; 1.34% in assay [12]. For the same molecule, the inhibition was determined as 3.93% in assay [13]; 2.7% in [14]; 6.65% in [15]; 0.94% in assay [16]; 1.85% in assay [17]; 1.01% in assay [18]. For the same molecule, the inhibition in [19] is 2.48%; in [20], -0.85%.
As to `Cc1cc(-c2ccco2)cc(C)c1/C=C/c1cncc(-c2nn[nH]n2)c1`, the inhibition in assay [1] is 20%; in assay [2], 0%; in assay [3], 3.63%; in assay [4], -0.32%; in assay [5] it was 7.33%; in assay [6], 2.24%. In addition, the inhibition in assay [7] was 2.3%; in assay [8] it was 1.39%; in assay [9], 1.37%; in assay [10], 1.07%; in [11], -0.27%; in assay [12], 3.02%. Also, the inhibition in [13] was 3.14%; in [14], 1.5%; in assay [15], 0.04%; in [16] it was 0.26%; in assay [17], 0.16%; in [18], -0.6%. The inhibition worked out at 0.69% in assay [19] and 1.06% in assay [20].
Regarding `COc1cc2c(cc1Nc1nc(Nc3ccsc3C(N)=O)c3cc[nH]c3n1)N(C(=O)CN(C)C)CCC2`, the inhibition amounted to 0.75% in assay [2]; 2.92% in assay [3]; 1.46% in [4]; 2.53% in [5]; 11.4% in [6]; 17.4% in assay [7]. In addition, the inhibition in [8] is 1.63%; in assay [9], 11.8%; in [10], 9.31%; in [11], 14.9%; in assay [12], -3.96%; in assay [13], -5.54%. Besides, the inhibition in assay [14] stood at 13.3%; in assay [15], 17%; in assay [16] it was 1.72%; in [17], 8.27%; in [20], 1.14%.
As to `CCn1c(-c2nonc2N)nc2c(C#CC(C)(C)O)ncc(OCC3CCNCC3)c21`, the inhibition in assay [1] was 3.09%; in [2], -0.07%; in assay [3], 0.45%; in assay [4] it was -3.33%; in assay [6], 3.91%; in [7], 13.6%. In addition, the inhibition in [8] was 1.42%; in assay [9], 1.95%; in [10], 4.98%; in assay [11], 17.6%; in assay [12], 5.08%; in assay [13], 4.1%. Also, the inhibition turned out to be 5.98% in [14]; 13.3% in assay [15]; 8.62% in assay [16]; 16.3% in [17]; 8.69% in assay [18]; 14.7% in assay [19]. Further, in assay [20], the inhibition was 0.23%.
With `CCn1c(-c2nonc2N)nc2c(C#CC(C)(C)O)ncc(OC[C@@H]3CCCN3)c21`, the inhibition in assay [1] is 1.08%; in assay [2], -1.36%; in assay [3], 0.87%; in [4], 1.23%; in [5], 1.45%; in assay [6], -0.11%. For the same molecule, the inhibition in assay [7] turned out to be 5.64%; in assay [8], 2.41%; in [9], 3.31%; in [10], 0.39%; in assay [11], 2.54%; in assay [12], 1.6%. The inhibition in [13] turned out to be 0.19%; in assay [14] it was 0.63%; in assay [15], 0.93%; in assay [16] it was 0.46%; in assay [17] it was 2.14%; in assay [18] it was 0.87%. Moreover, the inhibition turned out to be 2.41% in [19] and 0.78% in assay [20].

By inhibition is commonly meant the relative decrease from the control value, in per cent.
